Test [1] in a line: Wnt pathway potentiators raising nuclear beta-catenin – imaging, WNT3A-conditioned medium, mouse C2C12, NPC library, primary screen (AID 1117326; in the data active = nuclear beta-catenin stimulation mostly above about 4.2%, no sharp cut-off; inactive = mostly below about 10%). Conditions: stronger effect = higher value.
Test [2] in a line: stimulators of insulin release from INS-1E, primary screen, cell-based, 5 mM glucose, NPC library (AID 1117329;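 active = compound raises insulin release from rat beta cells at 5 mM glucose, no numeric limit stated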). Conditions: rat INS-1E insulin secretion, at 10 µM, stronger effect = higher value.
Test [3] is described as follows: growth inhibition of GSK3B-pretreated HCT116 cells – cell-based, CellTiter-Glo, 0.2 to 20 µM (AID 1117336;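 active = compounds lowering colon cancer cell viability after pretreatment blocking the GSK3B kinase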). The conditions noted are these: HCT116 viability after GSK3B inhibitor, at 20 µM, stronger effect = higher value. (In general: In ATP-based viability assays light output follows the ATP content of the culture.)
Test [4] can be described thus: inhibition of endothelial tube formation, primary screen, imaging, VEGF stimulated, CD31 staining, tube area, NPC library (AID 1117340;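 active = compound that reduces growth-factor-driven endothelial tube area in a mixed cell culture, no cutoff stated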). Conditions: VEGF-stimulated ADSC/ECFC co-culture, at 10 µM, stronger effect = higher value.
A short description of test [5]: GLP1 release stimulators, primary, NCI-H716, NPC library (AID 1117341;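 active = compound raises GLP1 secretion from the human gut endocrine cells, with no numeric limit stated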). The conditions noted are these: NCI-H716 cells, at 10 µM, stronger effect = higher value.
The nature of test [6]: HCT116 colon cancer cell growth inhibition, primary screen, CellTiter-Glo luminescence, NPC library (AID 1117342;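 active = compounds that lower survival of HCT116 colon cancer cells in the luminescence readout, no numeric limit stated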). The conditions noted are these: at 20 µM (top of the series).
Test [7] can be described thus: reduced SW480 viability measured with CellTiter-Glo, NPC library, primary (AID 1117343;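 active = compounds that lower viability of the colon cancer cells in the luminescence readout, with no numeric limit stated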). The conditions noted are these: CellTiter-Glo luminescence; at 20 µM (top of the series).
Test [8] can be described thus: NPC library primary testing for decreased DLD-1 cell viability via CellTiter-Glo (AID 1117346;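 active = compounds that lower survival of DLD-1 colon cancer cells in the luminescence readout, no cutoff given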). Conditions: DLD-1 viability, CellTiter-Glo luminescence; at 20 µM (top of the series).
Test [9] concerns the target 6-phosphogluconate dehydrogenase, decarboxylating (Homo sapiens) (UniProt P52209). In words: inhibition of human phosphogluconate dehydrogenase – biochemical, recombinant enzyme, NADPH absorbance, primary screen (AID 1159550;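 active = at least 20% inhibition of 6-phosphogluconate dehydrogenase activity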). The conditions noted are these: recombinant 6PGD, NADPH absorbance 341 nm; at 10 µM; stronger effect = higher value.
Test [10] is described as follows: modulation of C. elegans fzo-1 (AID 1259413; call rule not given here;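 note: fzo-1 mutant C. elegans worms in liquid wells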). The conditions noted are these: C. elegans fzo-1 modulator screen, mean read-out; stronger effect = higher value.
Test [11] can be described thus: EMT-state selective cytotoxicity in co-culture – imaging, PC-3E GFP, TEM4-18 mCherry, primary screen (AID 1345086;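 active = compounds killing one labelled cell type while sparing the other, by normalised counts and ratio limits, not self-fluorescent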;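 for all read-outs here: cells exposed to compound for 72 h before imaging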;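 for red/green cell ratio (normalised): normalised mesenchymal count divided by normalised epithelial count so high means epithelial killing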). The conditions noted are these: PC-3E GFP / TEM4-18 mCherry co-culture, imaging cell counts, at 1 µM; for red/green cell ratio (normalised): actives lie on both sides, counts scaled to control wells, 1 = unselective.
Test [12] is described as follows: MELAS cybrid and Rieske KO viability enhancers – cell-based, MELAS cybrids, Rieske KO mouse fibroblasts, CellTiter-Glo, primary screen (AID 1508586;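 active = mean z-score across replicates of 1.96 or higher in either the MELAS or the Rieske mutant cell line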;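 note: z relative to plate mean and SD of compound and empty wells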). Conditions: low glucose.
For test [13], the target named is NAD(+) hydrolase SARM1 (Homo sapiens) (UniProt Q6SZW1). Nature of the test: blocking NAD cleavage by SARM1 SAM-TIR – cell lysate, NAD-Glo luminescence (AID 1508614;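 active = compound whose remaining NAD level is above about 45 nM, limit read from the data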;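 note: higher remaining NAD means stronger inhibition of SARM1 NADase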). The conditions noted are these: SAM-TIR HEK293T lysate NADase, at 1 µM, stronger effect = higher value.
NAD(+) hydrolase SARM1 (Homo sapiens), sequence (Q6SZW1 whole entry, looked up, the tested form may be a part): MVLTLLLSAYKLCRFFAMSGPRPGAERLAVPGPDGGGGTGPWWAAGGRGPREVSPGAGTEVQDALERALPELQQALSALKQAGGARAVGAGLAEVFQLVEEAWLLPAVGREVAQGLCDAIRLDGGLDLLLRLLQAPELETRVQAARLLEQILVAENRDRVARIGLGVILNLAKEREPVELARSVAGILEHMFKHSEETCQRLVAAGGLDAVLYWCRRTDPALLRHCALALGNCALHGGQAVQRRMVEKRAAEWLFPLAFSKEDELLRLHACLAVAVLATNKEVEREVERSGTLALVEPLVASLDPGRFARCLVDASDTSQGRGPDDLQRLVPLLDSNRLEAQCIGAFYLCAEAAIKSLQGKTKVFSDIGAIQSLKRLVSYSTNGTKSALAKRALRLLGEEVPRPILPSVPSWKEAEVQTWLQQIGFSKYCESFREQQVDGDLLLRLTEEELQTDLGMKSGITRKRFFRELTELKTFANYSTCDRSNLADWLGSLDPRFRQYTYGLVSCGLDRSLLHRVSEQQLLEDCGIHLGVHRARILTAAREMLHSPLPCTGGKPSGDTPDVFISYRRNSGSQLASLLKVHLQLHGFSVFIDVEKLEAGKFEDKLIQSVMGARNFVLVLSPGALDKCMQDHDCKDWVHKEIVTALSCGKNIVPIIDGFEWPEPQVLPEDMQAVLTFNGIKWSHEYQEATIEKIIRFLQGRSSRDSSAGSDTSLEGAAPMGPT
The target in test [14] is Mitogen-activated protein kinase 7 (Homo sapiens) (UniProt Q13164). In words: Gal4-ERK5 driven luciferase induction – cell-based, HTS, primary screen (AID 1508626;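 active = luciferase signal above three times the same-plate solvent-only control wells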;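 note: luciferase driven by Gal4-ERK5 fusion binding five Gal4 sites before minimal TATA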). The conditions noted are these: HeLa Gal4-ERK5 transactivation, 18 h, at 5 µM, stronger effect = higher value.
Mitogen-activated protein kinase 7 (Homo sapiens), sequence (Q13164 whole entry, looked up, the tested form may be a part): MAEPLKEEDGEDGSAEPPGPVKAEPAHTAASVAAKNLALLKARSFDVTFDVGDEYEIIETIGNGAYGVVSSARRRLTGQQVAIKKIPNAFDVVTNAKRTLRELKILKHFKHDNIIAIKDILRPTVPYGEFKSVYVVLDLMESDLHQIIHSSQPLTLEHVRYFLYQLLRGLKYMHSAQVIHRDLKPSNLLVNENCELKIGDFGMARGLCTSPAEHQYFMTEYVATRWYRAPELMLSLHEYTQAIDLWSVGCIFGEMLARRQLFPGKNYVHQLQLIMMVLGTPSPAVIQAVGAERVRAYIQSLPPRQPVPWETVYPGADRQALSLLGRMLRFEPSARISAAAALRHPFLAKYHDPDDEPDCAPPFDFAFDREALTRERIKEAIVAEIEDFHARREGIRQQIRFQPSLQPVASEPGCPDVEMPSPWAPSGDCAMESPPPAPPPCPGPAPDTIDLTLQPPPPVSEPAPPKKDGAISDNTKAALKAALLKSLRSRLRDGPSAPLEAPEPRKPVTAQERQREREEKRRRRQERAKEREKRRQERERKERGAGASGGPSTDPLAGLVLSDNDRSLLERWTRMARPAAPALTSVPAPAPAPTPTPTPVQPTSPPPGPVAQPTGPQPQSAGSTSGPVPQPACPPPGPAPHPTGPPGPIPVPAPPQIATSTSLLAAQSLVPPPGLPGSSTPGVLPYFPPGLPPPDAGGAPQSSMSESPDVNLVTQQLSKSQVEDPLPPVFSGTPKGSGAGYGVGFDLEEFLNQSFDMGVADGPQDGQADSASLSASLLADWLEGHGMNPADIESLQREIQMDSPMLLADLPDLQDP
The next test relates to F380Y. In words: BK channel mutant inhibitors and activators – cell-based, U2OS BacMam, thallium flux, beta subunits, selectivity assay, profiling panel (AID 1259406).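 Note: initial slope of Thallos dye fluorescence rise after thallium is added; log ratio against the mean of 0.3% DMSO vehicle wells on the same plate.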 Conditions: U2OS BacMam BK variants, at 30 µM.
The test system of a further test is F380Y/beta1. The test is described as above. The conditions noted are these: U2OS BacMam BK variants, at 30 µM.
In another test the test system is F380Y/beta2Delta. The description is as above. The conditions noted are these: U2OS BacMam BK variants, at 30 µM.
A further test relates to F380Y/beta4. Described as above. Conditions: U2OS BacMam BK variants, at 30 µM.
Test [15] concerns the target Calcium-activated potassium channel subunit alpha-1 (Homo sapiens) + Leucine-rich repeat-containing protein 26 (Homo sapiens) (UniProt Q12791+Q2I0M4). The description is as above. Conditions: U2OS BacMam BK variants, F380Y/Slo1WT/gamma1, at 30 µM.
Setting [16] is: measured here: epithelial PC-3E GFP cell survival.
Where [17] appears, read: measured here: mesenchymal TEM4-18 mCherry cell survival.
[18] abbreviates: MELAS cybrid survival, CellTiter-Glo 48 h, stronger effect = higher value.
Where [19] appears, read: Rieske KO mouse fibroblast survival, CellTiter-Glo 72 h.

Values joined by “and” are separate entries in the source; they are usually repeats but may differ in a detail not shown here. Identical values can stand only once. Active and inactive are the calls of the source.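 Rule for the calls, unless noted: active = thallium flux through the channel raised or lowered by more than 3 SD from vehicle-only wells, actives on both sides; inactive = the rest.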

6-phosphogluconate dehydrogenase, decarboxylating (Homo sapiens), sequence (P52209 whole entry, looked up): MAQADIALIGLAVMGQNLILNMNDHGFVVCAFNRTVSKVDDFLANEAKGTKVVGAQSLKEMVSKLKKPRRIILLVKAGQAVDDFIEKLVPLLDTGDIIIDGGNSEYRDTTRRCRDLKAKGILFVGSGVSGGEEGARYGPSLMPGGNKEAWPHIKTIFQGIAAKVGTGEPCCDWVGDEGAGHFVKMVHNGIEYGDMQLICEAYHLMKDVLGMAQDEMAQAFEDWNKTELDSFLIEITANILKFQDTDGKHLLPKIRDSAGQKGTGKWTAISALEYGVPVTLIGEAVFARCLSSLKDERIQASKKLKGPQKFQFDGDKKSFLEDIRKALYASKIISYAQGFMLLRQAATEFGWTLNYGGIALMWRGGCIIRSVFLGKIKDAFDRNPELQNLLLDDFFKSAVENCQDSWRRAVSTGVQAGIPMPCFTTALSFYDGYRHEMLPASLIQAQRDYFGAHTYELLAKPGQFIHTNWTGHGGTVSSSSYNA
Calcium-activated potassium channel subunit alpha-1 (Homo sapiens) + Leucine-rich repeat-containing protein 26 (Homo sapiens), sequence (Q2I0M4 whole entry, looked up, one chain of several): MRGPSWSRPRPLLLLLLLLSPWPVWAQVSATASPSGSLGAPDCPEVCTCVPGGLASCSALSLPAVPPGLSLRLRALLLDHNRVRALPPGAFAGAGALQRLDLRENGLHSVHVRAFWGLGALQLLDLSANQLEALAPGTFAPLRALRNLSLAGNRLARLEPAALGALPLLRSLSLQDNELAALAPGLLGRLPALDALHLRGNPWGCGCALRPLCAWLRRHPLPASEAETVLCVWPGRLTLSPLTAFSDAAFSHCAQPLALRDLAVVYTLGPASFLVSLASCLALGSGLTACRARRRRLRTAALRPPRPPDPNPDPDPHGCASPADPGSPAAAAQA

The term inhibition denotes the drop in the measured response relative to a control, in per cent. For `O=C(O)c1cc(=O)c2c(OCC(O)COc3cccc4oc(C(=O)O)cc(=O)c34)cccc2o1`, the nuclear beta-catenin stimulation in [1] (at 10 µM) is -1.8% (inactive); in [1] (stimulation, at 2 µM), 1.3%. Further, in [2], the insulin secretion stimulation was 1.6% (inactive). Further, the viability decrease in [3] is -32.8% (inactive). The tube area decrease in test [4] is -2.5% (inactive). Also, the GLP1 secretion stimulation in [5] is -0.5% (inactive). The inhibition of viability in test [6] is 2.4% (inactive). In addition, the viability decrease (inhibition) in [7] is 19.3% (inactive); in test [8], -7.8% (inactive). In test [9], the inhibition is 10.5% (inactive). Moreover, in test [10], the mean signal was 249 (inactive). Also, the red/green cell ratio (normalised) in test [11] is 1.26 (inactive). Besides, the normalised cell number was determined as 1.29 in [11] (setting [16]) and 1.63 in test [11] (setting [17]). The z-score in [12] (setting [18]) is 0.0651 (inactive) and -0.552 (inactive); in test [12] (setting [19]) it was 0.522 and -0.245. Besides, the remaining NAD in test [13] is 10 nM (inactive). The luciferase signal in [14] is 72 AU (inactive). Moreover, the log fold change Tl+ flux in the test on F380Y is -0.0252 (inactive); in the test on F380Y/beta1 it was -0.0414 (inactive); in the test on F380Y/beta2Delta it was -0.0103 (inactive); in the test with F380Y/beta4, -0.0657 (inactive); in test [15], -0.0248 (inactive).
Take `CC(=O)CC(c1ccccc1)c1c(O)c2ccccc2oc1=O` (centres undefined): the nuclear beta-catenin stimulation is 3.2% (inactive) in test [1] (at 10 µM) and 0.2% in [1] (stimulation, at 2 µM). Also, the insulin secretion stimulation in test [2] was 0.2% (inactive). The viability decrease in test [3] was -5.05% (inactive). The tube area decrease in test [4] was -0.7% (inactive). Further, in test [5], the GLP1 secretion stimulation was 3.5% (inactive). Further, the inhibition of viability in test [6] was -17.8% (inactive). The viability decrease (inhibition) in test [7] is 32.5% (inactive); in [8] it was 7% (inactive). Besides, the inhibition in [9] was 6.78% (inactive). For the same molecule, the mean signal in test [10] was 249 (inactive). Moreover, the red/green cell ratio (normalised) in test [11] was 0.98 (inactive). Further, the figures for the normalised cell number in [11] (setting [16]) and in test [11] (setting [17]) were 1.05 and 1.02, respectively. The z-score in test [12] (setting [18]) is -0.697 (inactive); in test [12] (setting [19]) it was -0.222. The remaining NAD in [13] was 10 nM (inactive). Besides, the luciferase signal in test [14] was 136 AU (inactive). For the same molecule, the log fold change Tl+ flux in the test on F380Y was -0.00266 (inactive); with F380Y/beta1, -0.0341 (inactive); in the test on F380Y/beta2Delta, 0.0322 (inactive); with F380Y/beta4, 0.0212 (inactive); in [15], -0.00524 (inactive).
`CC(C)NCC(O)c1cc(O)cc(O)c1` (centres undefined): the nuclear beta-catenin stimulation in test [1] (at 10 µM) is 1.6% (inactive); in test [1] (stimulation, at 2 µM), 0.9%. Moreover, the insulin secretion stimulation in test [2] was 1.2% (inactive). For the same molecule, the viability decrease in test [3] was 6% (inactive). Also, the tube area decrease in [4] is 3.6% (inactive). The GLP1 secretion stimulation in test [5] is 2.2% (inactive). In addition, the inhibition of viability in test [6] was -11.2% (inactive). The viability decrease (inhibition) is -1.6% (inactive) in test [7] and -9.9% (inactive) in test [8]. Moreover, the inhibition in test [9] is -6.42% (inactive). In addition, the mean signal in [10] was 261 (inactive). The red/green cell ratio (normalised) in [11] is 1.18 (inactive). Moreover, the normalised cell number in test [11] (setting [16]) was 1.02; in [11] (setting [17]), 1.2. Further, the results for the z-score in [12] (setting [18]) and in test [12] (setting [19]) were 0.509 (inactive) and 0.459, respectively. Besides, the remaining NAD in test [13] is 10 nM (inactive). Also, the luciferase signal in test [14] was 92 AU (inactive). The log fold change Tl+ flux with F380Y is -0.0466 (inactive); in the test on F380Y/beta1, 0.0393 (inactive); in the test on F380Y/beta2Delta it was 0.0418 (inactive); with F380Y/beta4, -0.0531 (inactive); in test [15], 0.0135 (inactive).

The record behind these values is PubChem BioAssay.
